Screening results (PubChem)
T cruzi growth-1: blocks T. cruzi growth in NIH3T3 culture; T. cruzi beta-gal in NIH3T3, GalScreen luminescence, 90 h; inhibition, % at 8.34 µM; hit rate 5.9% among 77,000; AID 624255;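 active = mean inhibition above about 93%, with at least 55% of replicates each passing it, limit read from the data, passing the limit was not always enough; inconclusive = only one of those two conditions holds; inactive = neither condition holds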
C diff HTS: blocks growth of Clostridium difficile; hit rate 0.25% among 86,000; growth activity, negative = inhibition, % at 16 µg/mL (by protocol); Clostridium difficile clinical isolate growth, OD600, 24 h; active compounds read low;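 active = mean growth activity at or below -80% and every replicate also at or below -80%; inconclusive = mean at or below -80% but some replicate above -80%; inactive = mean growth activity above -80%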;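 also: 0% = DMSO wells and -100% = levofloxacin 16 µg/mL wells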
Pf Dd2 inh: blocks growth of Plasmodium falciparum Dd2 parasites; P. falciparum Dd2 growth, SYBR Green, 72 h; active compounds read low; activity change, % at 10 µM; hit rate 2.3% among 94,000; AID 1159554; in the data active = activity change below about -80%; inconclusive = no clear call, values can overlap the other calls
T cruzi growth-2: Trypanosoma cruzi proliferation inhibition. shares compounds with T cruzi growth-1. hit rate 72% among 5,600. T. cruzi beta-gal in NIH3T3, GalScreen luminescence, 90 h. inhibition, % at 8.35 µM. AID 651739;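 active = mean replicate inhibition above about 95% and at least 55% of replicates individually reaching it, limit read from the data; inconclusive = only one of the two criteria is met; inactive = neither criterion is met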
T cruzi growth-3: blocks T. cruzi growth in NIH3T3 host cells; shares compounds with T cruzi growth-1; inhibition, % at 2.09 µM; hit rate 21% among 5,600; T. cruzi beta-gal in NIH3T3, GalScreen luminescence, 90 h;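 active = mean inhibition above about 95%, with at least 55% of replicates also reaching it, limit read from the data; inconclusive = meets just one of the two conditions; inactive = meets neither condition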;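 also: plate controls were neutral control median for no effect and positive control median for full effect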
3T3 cytotox: cytotoxicity in mouse NIH/3T3 fibroblasts. shares compounds with T cruzi growth-1. hit rate 14% among 5,600. NIH/3T3 viability, CellTiter-Glo ATP luminescence, 90 h. cytotoxicity (signal decrease), % at 8.35 µM;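 active = mean signal decrease across replicates above about 35% based on untreated-well scatter, with enough replicates individually passing, limit read from the data; inconclusive = no rule stated though some were filed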;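 also: 0% = median of neutral control wells and 100% = median of positive control wells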
3T3 cytotox 2: cytotoxicity in mouse NIH/3T3 fibroblasts | inhibition, % at 24.9 µM | shares compounds with T cruzi growth-1 | NIH/3T3 viability, CellTiter-Glo ATP luminescence, 90 h | AID 651744 | hit rate 56% among 5,600;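 active = mean loss of cell viability signal at or above a set limit, and enough replicates individually reaching it; inconclusive = meets only the mean limit or only the replicate share; inactive = meets neither condition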;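 also: 0% = median of neutral control wells and 100% = median of positive control wells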
* = called active by the depositor; u = inconclusive; x = no result shown; ! = not active in a repeat. Shown are actives, neighbours in structure and some others; about 6.8% of the full set was active somewhere.

SMILES	T cruzi growth-1	C diff HTS	Pf Dd2 inh	T cruzi growth-2	T cruzi growth-3	3T3 cytotox	3T3 cytotox 2
COc1ccc2c3c([nH]c2c1)[C@@H](CO)N(C(=O)CN(C)C)CC31CN(C(=O)c2ccncc2)C1	x	-4.8	17.8	x	x	x	x
COc1ccc(S(=O)(=O)Nc2ccc3c(c2)OC[C@@H](C)N(Cc2cc(F)ccc2F)C[C@@H](C)[C@H](OC)CN(C)C3=O)cc1	122.4*	x	-39.1	109.9*	82.5	-14.5	-9.4
O=S(=O)(Cc1ccccc1)N1CCCCN2[C@H](CO)[C@H](c3ccc(-c4ccc(F)cc4)cc3)[C@@H]2C1	99.9*	36.2	9.8	99.0*	75.0	27.1	104.6*
COc1ccccc1CNC(=O)C[C@H]1CC[C@H]2[C@@H](COC[C@@H](O)CN2Cc2ccccc2)O1	x	1.9	12.3	x	x	x	x
C/C=C/c1ccc2c(c1)O[C@@H](CN(C)C(=O)c1cccc(F)c1)[C@@H](C)CN([C@@H](C)CO)S2(=O)=O	u	0.2	-58.1	86.4	31.5	13.4	u
C/C=C/c1cnc2c(c1)C(=O)N([C@@H](C)CO)C[C@H](C)[C@H](CN(C)S(=O)(=O)c1cn(C)cn1)O2	x	-4.4	-0.3	x	x	x	x
C[C@H](CO)N1C[C@H](C)[C@H](CN(C)Cc2ccc(Cl)c(Cl)c2)Oc2ccc(NC(=O)Nc3ccc4c(c3)OCO4)cc2C1=O	77.7	x	16.0	x	x	x	x
CN(C)C(=O)c1ccc(-c2ccc(C3[C@@H]4CN(Cc5cccnc5)C[C@H]3N4)cc2)cc1 (stereo partly specified)	x	-7.4	-16.3	x	x	x	x
CN1c2ccc(-c3ccccc3)cc2[C@@H]2[C@@H](CCN2C(=O)c2ccncc2)[C@H]1CO	86.1	-6.8	12.7	x	x	x	x
C[C@H]1CN([C@@H](C)CO)C(=O)c2c(c3ccccc3n2C)-c2ccccc2CO[C@H]1CN(C)Cc1cccc(C(F)(F)F)c1	x	12.4	-74.8	x	x	x	x
COc1ccc(CN(C)C[C@@H]2OCCCC[C@@H](C)Oc3ccc(NC(=O)Nc4ccc5c(c4)OCO5)cc3C(=O)N([C@@H](C)CO)C[C@@H]2C)cc1	u	x	-9.4	107.9*	97.7*	11.6	53.4*
CCCC#Cc1ccc2c(c1)O[C@@H](CN(C)Cc1ccc3c(c1)OCO3)[C@@H](C)CN([C@@H](C)CO)S2(=O)=O	126.3*	11.1	-75.0	88.7	102.5*	29.3	104.5*
C[C@@H]1CN([C@H](C)CO)S(=O)(=O)c2ccc(C#Cc3ccccc3)cc2O[C@H]1CN(C)C(=O)Nc1ccc2c(c1)OCO2	91.7*	-6.4	-70.8	107.8*	95.9*!	16.1	31.9*
O=S(=O)(c1ccc(F)cc1)N1CCCCN2[C@H](CO)[C@@H](c3ccc(C#CC4CC4)cc3)[C@H]2C1	93.7	14.9	-52.3	x	x	x	x
CC(C)CC#Cc1cnc2c(c1)C(=O)N([C@H](C)CO)C[C@H](C)[C@@H](CN(C)C(=O)CCN1CCCCC1)O2	25.4	9.5	-36.2	x	x	x	x
Cc1ccc(-c2ccc([C@@H]3[C@@H](CO)N4CCCCN(C(=O)c5ccc(F)cc5)C[C@@H]34)cc2)cc1	106.6*	-5.7	-6.1	101.0*	52.9	-12.4	56.7*
CCCC#Cc1ccc([C@H]2[C@H](CO)N3CCCCN(S(=O)(=O)Cc4ccccc4)C[C@@H]23)cc1	97.3*	55.4	-34.0	101.4*	61.0	39.3*	104.1*
COc1ccc(S(=O)(=O)N2CCCCN3[C@H](CO)[C@H](c4ccc(C#CC5CC5)cc4)[C@H]3C2)cc1	100.0*	51.8	-38.5	105.9*	110.6*	53.6*	105.3*
COc1ccc(S(=O)(=O)Nc2ccc3c(c2)C(=O)N([C@H](C)CO)C[C@H](C)[C@@H](CN(C)C)O3)cc1	4.1	-0.4	7.0	x	x	x	x
CC(C)CC#Cc1ccc2c(c1)O[C@@H](CN(C)C(=O)Cc1ccccc1)[C@@H](C)CN([C@H](C)CO)S2(=O)=O	127.0*	-1.1	-48.5	98.2*	112.5*	30.3	103.3*
C[C@H](CO)N1C[C@H](C)[C@H](CN(C)C(=O)Nc2ccc(F)cc2)Oc2cc(-c3ccncc3)ccc2S1(=O)=O	93.4	6.7	-48.3	x	x	x	x
C[C@@H]1CN([C@H](C)CO)C(=O)c2cc(NC(=O)Cc3ccccc3)ccc2O[C@H]1CN(C)Cc1ccc(-c2ccccc2)cc1	90.6	2.6	-5.8	x	x	x	x
O=C(C[C@@H]1CC[C@@H]2[C@H](COC[C@@H](O)CN2C(=O)Nc2ccc(Cl)c(Cl)c2)O1)NCc1ccncc1	127.2*	-96.3*!	-7.9	74.1	-7.6	4.0	u
CN1CCN(C(=O)C[C@@H]2C[C@@H]3c4cc(NC(=O)NC5CCCC5)ccc4O[C@@H]3[C@@H](CO)O2)CC1	30.8	-7.8	2.5	x	x	x	x
COc1cccc(NC(=O)N(C)C[C@@H]2Oc3cc(C#Cc4ccc(F)cc4)ccc3S(=O)(=O)N([C@@H](C)CO)C[C@H]2C)c1	104.7*	6.9	-44.1	108.7*	104.7*	48.2*	29.5*
SMILES	T cruzi growth-1	C diff HTS	Pf Dd2 inh	T cruzi growth-2	T cruzi growth-3	3T3 cytotox	3T3 cytotox 2
O=C(Nc1cc(F)ccc1F)N1CCCCN2[C@@H](CO)[C@H](c3ccc(-c4ccncc4)cc3)[C@@H]2C1	68.6	5.5	9.6	x	x	x	x
C/C=C/c1cnc2c(c1)C(=O)N([C@H](C)CO)C[C@H](C)[C@H](CN(C)C(=O)c1ccc3c(c1)OCO3)O2	-2.3	3.4	-20.9	x	x	x	x
C[C@H](CO)N1C[C@H](C)[C@@H](CN(C)C(=O)Nc2cccc3ccccc23)Oc2c(NC(=O)Nc3ccc(C(F)(F)F)cc3)cccc2C1=O	97.1*	15.2	-33.8	104.0*	48.8	29.9	103.2*
C[C@@H]1CN([C@H](C)CO)S(=O)(=O)c2ccc(C#CCC3CCCC3)cc2O[C@H]1CN(C)C	41.2	21.4	-21.7	x	x	x	x
C[C@@H]1CN([C@H](C)CO)C(=O)c2cccc(NC(=O)c3nc4ccccc4s3)c2O[C@@H]1CN(C)C(=O)Nc1ccc2c(c1)OCO2	71.1	x	-57.3	x	x	x	x
CO[C@H]1CN(C)C(=O)c2cc(NC(=O)Cc3ccccc3)ccc2OC[C@@H](C)N(C(C)=O)C[C@H]1C	41.4	x	-11.9	x	x	x	x
C[C@H]1CCCCO[C@H](CN(C)C(=O)c2ccccc2)[C@@H](C)CN([C@@H](C)CO)C(=O)c2cc(NC(=O)Nc3ccccc3)ccc2O1	-17.1	-1.5	-7.4	x	x	x	x
COc1ccc(S(=O)(=O)Nc2ccc3c(c2)C(=O)N([C@H](C)CO)C[C@@H](C)[C@@H](CN(C)Cc2ccc(Cl)c(Cl)c2)O3)cc1	72.3	8.1	15.9	x	x	x	x
O=C(Nc1ccccc1)N1CCCCN2[C@H](CO)[C@@H](c3ccc(C#CC4CC4)cc3)[C@H]2C1	90.6	19.0	-53.6	x	x	x	x
O=C(C[C@@H]1C[C@@H]2c3cc(NC(=O)Nc4ccccc4F)ccc3O[C@@H]2[C@@H](CO)O1)NC1CCCCC1	3.3	6.1	-44.3	x	x	x	x
CC(C)NC(=O)N(C)C[C@@H]1Oc2ncc(C#CCC3CCCC3)cc2C(=O)N([C@H](C)CO)C[C@H]1C	-9.2	-4.5	x	x	x	x	x
CC(C)C#Cc1ccc([C@H]2[C@@H](C#N)N(C(=O)C3CCC3)[C@H]2CO)cc1	97.8*	0.7	-60.5	100.3*	88.3	0.3	36.6*
